88 molecules from PubChem BioAssay AID652257 (The Scripps Research Institute Molecular Screening Center, 2013) can be followed below.

Hit rate of the full screen: of about 370,000 compounds, about 4,800 (1.3%) were called active.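 How the source made its calls: active means inhibition above about 21% made by adding two undisclosed values (limit read from the data); inactive means the rest.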 Only a selection was taken, and actives are over-represented in it overall.

The target of the assay is Protein arginine N-methyltransferase 1 (Homo sapiens) (UniProt Q99873). Kind of assay: human PRMT1 activity-probe blockers – biochemical, fluorescence polarization, primary screen (AID 652257). The note with it: recombinant PRMT1, activity-based probe fluorescence polarization; at 2.79 µM; stronger effect = higher value. In general terms: Polarisation of emitted light reports the rotation of a fluorescent probe.
Protein arginine N-methyltransferase 1 (Homo sapiens), sequence (Q99873 whole entry, looked up): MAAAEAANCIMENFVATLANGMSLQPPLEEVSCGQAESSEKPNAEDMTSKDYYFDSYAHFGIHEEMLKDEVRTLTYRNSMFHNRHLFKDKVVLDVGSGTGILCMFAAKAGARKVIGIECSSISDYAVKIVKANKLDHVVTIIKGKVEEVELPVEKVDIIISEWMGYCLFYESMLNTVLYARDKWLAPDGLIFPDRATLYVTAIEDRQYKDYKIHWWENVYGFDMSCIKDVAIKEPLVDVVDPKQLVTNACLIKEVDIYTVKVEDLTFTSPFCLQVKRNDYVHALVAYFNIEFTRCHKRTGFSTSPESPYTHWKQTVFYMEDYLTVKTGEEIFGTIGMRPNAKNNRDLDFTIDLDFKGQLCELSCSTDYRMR
For `CCOC(=O)C1CCN(C(=O)C(C)(C)NC(=O)Nc2ccccc2Cl)CC1`, the inhibition is -1.31% (inactive).

With `Clc1ccc(-n2c(SC/C=C/c3ccccc3)nnc2-c2ccco2)cc1`, the inhibition is 2.59% (inactive). Next, `Cc1cc(=O)[nH]c(SCC(=O)Nc2ccc(Cl)cc2C)n1`: -2.19% (inactive); `O=C(Nc1nc2ccc(Cl)cc2s1)c1cc(-c2ccc(Cl)cc2)nc2ccccc12`: 9% (inactive). Consider `Nn1c(SCC(=O)Nc2ccc(S(N)(=O)=O)cc2)nnc1-c1n[nH]c2c1CCC2`, for which the inhibition is 0.39% (inactive).

`COc1ccc(OCC(=O)Nc2nnc(-c3ccco3)s2)cc1`: the inhibition was 22.1% (active). Next, `CCCCCN(C(=O)NC(=O)Nc1ccccc1OC)S(C)(=O)=O`: 5.33% (inactive). Next, `Cc1ccc(SC(CC(=O)c2ccc(C(C)(C)C)cc2)C(=O)O)cc1` (stereo not drawn): 75.6% (active); `O=C(Nc1cccc(Cl)c1)c1cc(S(=O)(=O)N2CCCCC2)c[nH]1`: 3.07% (inactive). Take `CCC(C(=O)NCc1cccnc1)n1nc(C)c2sc3ccccc3c2c1=O` (stereo not drawn): the inhibition is 3.72% (inactive). As for `O=C(Nc1ccccc1Cl)/C(Cl)=C(\Cl)S(=O)c1ccccc1` (stereo not drawn), the inhibition is 80.3% (active). Next, `COc1ccc(CSc2nnc(-c3cccc(C)c3)n2C)cc1`: 8.96% (inactive); `COc1ccccc1C1C(C#N)=C(N)Oc2c1c(-c1ccccc1)nn2-c1ccccc1` (stereo not drawn): 5.44% (inactive).

Turning to `Cc1ccc(S(=O)(=O)C2(S(=O)(=O)c3ccc(C)cc3)CCCC2)cc1`, the inhibition was 1.95% (inactive). In the case of `O=C(NC1CCC1)c1ccc(C#CC2CC2)cn1`, the inhibition is -0.43% (inactive). The figure for `O=S(=O)(O)c1cc2onnc2c2ccccc12` is 40.6% (active); for `CC(=O)NC1C(Oc2ccc(C=O)cc2)OC(COC(C)=O)C(OC(C)=O)C1OC(C)=O` (stereo not drawn) it is -2.72% (inactive); for `CC(=O)c1ccc(N2CCN(CC(=O)Nc3ccccc3N3CCOCC3)CC2)cc1` it is -1.3% (inactive). As for `CCN(CC)C(=O)c1sc2nc(-c3ccccc3)ccc2c1N`, the inhibition is 23.1% (active). For the molecule `COc1ccccc1-n1c(-c2cc(-c3ccco3)[nH]n2)n[nH]c1=S`, the inhibition is 35.1% (active). For the molecule `Cc1cccc(Oc2c([N+](=O)[O-])c(=O)n(C)c3ccccc23)c1`, the inhibition is 30% (active).

Consider `Cc1ccccc1-c1nc(CS(=O)(=O)CC(=O)NC(C)c2ccccc2)c(C)o1` (stereo not drawn), for which the inhibition was -4.8% (inactive).

With `C=CCN1C(=O)c2ccc(C(=O)N3CCC(C(=O)OCC)CC3)cc2C1=O`, the inhibition was -1.32% (inactive).

On to `Cc1cc(=O)[nH]c(=S)[nH]1`, for which the inhibition was 107% (active).

Consider `CC(=O)N(c1ccc2oc(=O)sc2c1)S(=O)(=O)c1ccc(C)cc1`, for which the inhibition was 86% (active). In the case of `O=C(CNC(=O)c1ccccc1)OC(C(=O)Nc1cc([N+](=O)[O-])ccc1F)c1ccccc1` (stereo not drawn), the inhibition was -5.95% (inactive). Consider `CCCn1nnnc1NCc1ccc(CC)cc1`, for which the inhibition was 1.58% (inactive).

As for `CC(CCN1CCC(C(O)(c2ccccc2)c2ccccc2)CC1)Oc1ccc([N+](=O)[O-])cc1Cl` (stereo not drawn), the inhibition was -5.87% (inactive). `COC(=O)C1CN(CCc2ccccc2)CCS(=O)(=O)N1Cc1cccc(Cl)c1` (stereo not drawn): the inhibition was 4.71% (inactive).

`CC1Sc2ccc(C(=O)NCc3ccccc3Cl)cc2NC1=O` (stereo not drawn): the inhibition was 1.76% (inactive). For the molecule `Cc1ccc(N/N=C2\COC(C)(C)CC2=O)cc1`, the inhibition was -2.4% (inactive).

In the case of `COc1ccc(N2C(=O)CC(Nc3ccc(F)cc3)C2=O)c([N+](=O)[O-])c1` (stereo not drawn), the inhibition is 2% (inactive). `O=C(c1cccc(C(F)(F)F)c1)N1CC[C@H]2[C@H](CCCN2Cc2cc(F)cc(F)c2)C1`: the inhibition was -3.31% (inactive). Next, `C=CCN(Cc1ccc2c(c1)OCO2)C(C#CC1CC1)C(C)(C)C` (stereo not drawn): 1.88% (inactive); `O=C(CSc1nc2nccnc2c(=O)n1Cc1cccs1)Nc1ccccc1F`: 5% (inactive); `CC(=O)N1CCc2cc(Br)cc(S(=O)(=O)CCC(=O)Nc3c(C)n(C)n(-c4ccccc4)c3=O)c21`: 4.6% (inactive). Regarding `COCCn1c(SCC(=O)Nc2cc(Cl)ccc2OC)nc2c(c1=O)SC(C)C2` (stereo not drawn), the inhibition is -2% (inactive). Next, `O=C(CSCc1ccc([N+](=O)[O-])cc1)NCCSCc1ccccc1`: -0.87% (inactive); `O=C(NC(=S)Nc1ncccn1)c1ccccc1Br`: 21.4% (active). `COC1=CC(=O)OC(c2ccc(OC)cc2)C1` (stereo not drawn): the inhibition was -1.99% (inactive).

`Cc1nn(C)cc1N1C(=O)c2cccc3c(N)ccc(c23)C1=O`: the inhibition is 165% (active). `Cc1cccc(NC(=O)C[C@H]2CC[C@H]3[C@@H](COc4ccc(NC(=O)Nc5ccccc5)cc4C(=O)N3C)O2)c1`: the inhibition is 0.26% (inactive). As to `COc1ccccc1CN(C)C(=O)C1(c2ccc(Cl)cc2)CC1`, the inhibition was -2.06% (inactive).

For the molecule `CN(C(=O)c1cccc([N+](=O)[O-])c1)c1ccccc1C(=O)NCc1ccccc1`, the inhibition is 0.8% (inactive). Turning to `O=C(CCCCCN1C(=O)C2C3C=CC(C3)C2C1=O)Nc1ccccn1` (stereo not drawn), the inhibition is -1.78% (inactive). As for `CNC(=S)NNC(=O)c1oc2nc(-c3ccccc3)cc(-c3ccco3)c2c1N`, the inhibition was 21.9% (active). For the molecule `COc1ccc(Cn2cc(COC(=O)N(C)Cc3ccccc3)nn2)cc1`, the inhibition was -6.72% (inactive).

With `CN1C2CCC1CC(NC(=O)c1ccc([N+](=O)[O-])cc1)C2` (stereo not drawn), the inhibition was -4.9% (inactive). For the molecule `O=C1c2ccccc2C(=O)N1CCC(c1ccccc1)c1ccco1` (stereo not drawn), the inhibition was 8.33% (inactive). Regarding `O=C(COc1cc(Cl)c(Cl)cc1Cl)NCCc1ccccn1`, the inhibition is -6.02% (inactive). Take `CCCn1c(N)c(C(=O)CSc2nnc(-c3cccnc3)n2-c2ccc(C)cc2C)c(=O)[nH]c1=O`: the inhibition is -1.38% (inactive). For the molecule `c1ccc(CSc2ncnc3c2sc2nc(N4CCOCC4)c4c(c23)CCCC4)cc1`, the inhibition is -1.26% (inactive). Turning to `COC(=O)[C@]12C[C@H](CC(=O)NCCc3ccccc3OC)C(=O)N(Cc3ccco3)C1=C[C@H](C(C)C)O[C@@H]2C1CC1`, the inhibition is -1.39% (inactive). As for `N#CC1(Nc2ccc3c4c(cccc24)CC3)CCCCC1`, the inhibition is 50.2% (active). For `COc1cc(NC(=O)CSC(=S)N2CCCC2)c(OC)cc1Cl`, the inhibition was 8.65% (inactive).

In the case of `CCC(=O)Nc1c(S(=O)(=O)c2ccccc2)c2nc3ccccc3nc2n1Cc1ccccc1`, the inhibition is 0.02% (inactive). As for `COC(=O)c1ccccc1-n1cc(COC(=O)NCCc2ccccc2)nn1`, the inhibition is -0.03% (inactive). Next, `O=S1(=O)c2ccc(Br)cc2OC[C@@H](Cc2ccccc2)N1Cc1cn(Cc2ccco2)nn1`: -6.43% (inactive). Take `c1ccc2c(C[n+]3csc4ccccc43)cccc2c1`: the inhibition is 31.2% (active). The figure for `COc1cc(C(=S)NC2CCCCC2)ccc1O` is 29% (active); for `O=C(c1ccc(Cl)s1)N(Cc1nnc(-c2ccccc2Cl)o1)C1CC1` it is 1.28% (inactive); for `Nc1nc(NC(=O)/C=C/c2ccc(F)cc2)nn1-c1ccccc1` it is -3.14% (inactive).

Turning to `COc1ccc(-n2c(SCC(=O)Nc3ccc(C)c(Cl)c3)nc3ccccc3c2=O)cc1`, the inhibition is 0.06% (inactive). Regarding `NC(=O)NC(=O)CSc1nc2cc([N+](=O)[O-])ccc2n1-c1cccc(C(F)(F)F)c1`, the inhibition is -3.17% (inactive). Next, `O=C(COC(=O)c1ccccc1C(=O)N1CCN(c2ccccc2)CC1)NCc1ccccc1`: 12.8% (inactive).

Take `Cc1ccc(NC2(C#N)C(=O)Nc3ccccc32)cc1` (stereo not drawn): the inhibition is -2.14% (inactive). With `CC(=O)Nc1cccc(-c2cc(NC=O)c3ncc(-c4ccc(F)c(Cl)c4)n3c2)c1`, the inhibition was 2.68% (inactive). As to `CCN(CC)CCNS(=O)(=O)c1ccc(/C=C/C(=O)O)cc1`, the inhibition is 4.48% (inactive). Consider `COc1ccccc1C(=O)NC1CCCCN(C(C)C)C1=O` (stereo not drawn), for which the inhibition was 2.65% (inactive). The figure for `Cc1ccnc(SC2CC(=O)N(c3ccccc3)C2=O)n1` (stereo not drawn) is 8.05% (inactive). Take `Cc1ccc(CSc2nnc(SCC(=O)NN=Cc3cc(Br)ccc3F)s2)cc1`: the inhibition was 3.3% (inactive). On to `COc1ccc(NC(=O)CSc2nnc(Cc3ccccc3)c(=O)n2N)cc1`, for which the inhibition is 31.4% (active). Regarding `CSc1ncnc2c1ncn2CC(=O)C1CCC2C3CCC4=CC(=O)CCC4(C)C3CCC12C` (stereo not drawn), the inhibition was 0.25% (inactive).

Consider `Cc1ccc(Cn2c(C)nc3c(c2=O)c2nc4ccccc4nc2n3Cc2ccco2)cc1`, for which the inhibition is 24.6% (active). The figure for `Cc1cccc(NC(=O)c2cc3c(C)nn(-c4ccccc4)c3s2)c1` is -4.86% (inactive); for `CCOC(=O)C(NC(=O)CC(C)C)(Nc1sc2c(c1C(N)=O)CCCC2)C(F)(F)F` (stereo not drawn) it is 0.14% (inactive); for `O=C(Nc1c(-c2ccccc2)nc2c(Br)cc(Br)cn12)c1ccco1` it is 0.75% (inactive).

On to `Cc1c(C#N)c(NC(=O)c2ccccc2)n(Cc2ccccc2)c1C`, for which the inhibition was -3.16% (inactive). Take `CC1=C(C(=O)N(C)C)CC(CC(=O)NCCN2CCOCC2)C(=O)N1Cc1ccccc1` (stereo not drawn): the inhibition was -1.74% (inactive). For `COc1ccc(CN(CCN2CCOCC2)C(=O)c2ccc(C)cc2)cc1OC`, the inhibition is 2.63% (inactive).

As for `COCCNC(=O)C(c1ccc(C)cc1)N(C(=O)CCC(=O)Nc1ccccn1)c1cccc(C)c1` (stereo not drawn), the inhibition is -0.11% (inactive). For the molecule `CCOC(=O)N1CCN(C(=O)CSc2nnc(-c3c[nH]c4ccccc34)n2CCOC)CC1`, the inhibition was -1.98% (inactive). As to `COC(=O)CC1CCc2cc(C)cc(C(CC(C)C)NC(=O)[C@H](CC(C)C)NC(=O)OCc3ccccc3)c2O1` (stereo partly drawn), the inhibition is -2.67% (inactive). Consider `CCOc1ccc(NC(=O)CSc2nc3c(c(=O)n2-c2ccccc2OC)SCC3)cc1`, for which the inhibition was 5.66% (inactive). `COc1ccc2c(C(C)c3ccc(N)cc3)cn(C)c2c1` (stereo not drawn): the inhibition was -4.35% (inactive). On to `COC(=O)c1ccc(CNC(=O)Cn2cc(C)c(=O)[nH]c2=O)cc1`, for which the inhibition was 3.88% (inactive).

Turning to `N#Cc1ccc(OC[C@@H](O)CN2CCC(C(O)(c3ccccc3)c3ccccc3)CC2)c(F)c1`, the inhibition is -0.03% (inactive). `CSc1nc(C)cc(SC(C(C)=O)C(=O)Nc2ccccc2)n1` (stereo not drawn): the inhibition is 73.7% (active).

In general, inhibition refers to the drop in the measured response relative to a control, in per cent.
